Bioassay records: PubChem, National Center for Advancing Translational Sciences (NCATS)
A selection: hits, their analogues and other compounds. The true share with any hit is near 9.9%.
MCF10A rerep – inducers of DNA re-replication in MCF 10A breast cells; Potency, µM (titrated, usually from 46.1 µM), for the others: at the highest dose activity, positive = re-replication, most hits filed as activators; 350,000 compounds, 2.9% hits; AID 624296; MCF 10A DNA re-replication, Hoechst nuclear intensity, 48 h; further: potency means the concentration at half of the fitted maximal effect; % of control where 0% means no effect; nearly all actives have a fitted effect of over 50% in size
IL1B secr inh – inflammasome signaling inhibition, IL-1 beta readout; THP-1 LPS/ATP IL-1B secretion, AlphaLISA, 16 h; stronger effect = lower value; activity change, % at 57.5 µM; 360,000 compounds, 4.7% hits; in the data active means activity change below about -50%; inconclusive means mostly about -30% to -49%; further: on the % scale 0 is the no-effect control and ±100 the full control effect
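Secreted IL-1B measured by AlphaLISA bead assay after 16 h compound exposure of THP-1 cells; compounds (final up to 57.5 uM) added 1 h before LPS (250 ng/mL) and ATP (1.25 mM) stimulation; lower signal means less secretion.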
KB-V1 MDR tox – KB-V1 MDR subline cytotoxicity; Potency, µM (highest dose often 46.1 µM), actives largely listed as cytotoxic; 400,000 compounds, 3.4% hits; KB-V1 MDR cells viability, CellTiter-Glo, 72 h; further: potency means the concentration at half of the fitted maximal effect; on the % scale 0 is the no-effect control and ±100 the full control effect; nearly all actives have a fitted effect of over 60% in size
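qHTS viability screen in drug-selected KB-V1 MDR cells: 72 h compound treatment at 37 degrees C, ATP luminescence end point.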
SW480 rerep – induces DNA re-replication in SW480 colon adenocarcinoma cells; SW480 DNA re-replication, Hoechst DNA content imaging, 48 h; 340,000 compounds, 1.8% hits; AID 624297; Potency, µM (doses to about 46.1 µM), without a hit: at the top dose re-replication activation, usual class: activators; further: potency means the concentration at half of the fitted maximal effect; % of control where 0% means no effect; nearly all actives have a fitted effect of over 55% in size
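Treated cells incubate 48 hr (37 C, 5% CO2), are stained 40 min with Hoechst, and nuclear fluorescence is enumerated; a rise in nuclei with high DNA signal marks re-replication.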
KB-3-1 cytotox – KB-3-1 parental cell cytotoxicity; Potency, µM (series often up to 46.1 µM), usual class: cytotoxic; KB-3-1 viability, CellTiter-Glo ATP luminescence, 72 h; 400,000 compounds, 1.4% hits; further: potency means the concentration at half of the fitted maximal effect; on the % scale 0 is the no-effect control and ±100 the full control effect; nearly all actives have a fitted effect of over 60% in size
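Cytotoxicity in the drug-sensitive parental line KB-3-1 was scored as loss of CellTiter-Glo luminescence following 72 h incubation with compound. Values come from curve fitting of normalized concentration-response data.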
An asterisk follows results filed as active; i = inactive; ? = inconclusive; nt = not tested or not shown; [ ] = dose if it differs, or a comment. Unless noted, the call rests on the fitted dose curve; in most records, active means well fitted curve in the direction sought with a large enough effect; inconclusive means small, poorly fitted or top-dose-only effect, or another doubt; inactive means no such curve, though single readings can be large; an effect the other way counts as inactive or inconclusive.

SMILES | MCF10A rerep | IL1B secr inh | KB-V1 MDR tox | SW480 rerep | KB-3-1 cytotox
Cc1nc(-c2ccc(S(=O)(=O)Nc3cc(Cl)ccc3C)cc2)co1 | nt | nt | ? | nt | i
COc1cc(/C=N/N=C(N)N)ccc1OCc1ccccc1Cl | 45% | -66* | i | ? | ?
COc1ccc(CC(N)c2csc(NC(=O)NCCc3ccc(OC)c(OC)c3)n2)cc1 (stereo not given) | nt | ? | i | nt | i
Cc1cc(-c2ccccc2)nc(N/N=C/c2ccc([N+](=O)[O-])cc2)n1 | 9% | -87* | 23µM* | -84% | i
Cc1ccc(S(=O)(=O)NN=C2CC3CCC2(C)C3(C)C)cc1 (stereo not given) | 11% | 32 | i | 1% | i
O=C1CCCc2c1cc(-c1ccccc1)n2-c1ccc(O)cc1 | ? | -1 | i | -15% | i
COc1cccc(-c2cnc3c(NC=O)cc(-c4ccc(OC)cc4OC)cn23)c1 | nt | 47 | ? | nt | 0.21µM*
N#CC(c1ccc(O)cc1)N1CCN(C(C#N)c2ccc(O)cc2)CC1 (stereo not given) | -9% | 0 | i | -4% | i
Cc1cc(C)cc(-n2c(C)c3c(C)nnc(C)c3c2C)c1 | 10% | -2 | ? | 23µM* | ?
O=c1nc(/C=C/c2cc([N+](=O)[O-])ccc2Cl)cc(C(F)(F)F)[nH]1 | 3.3µM* | -94* | ? | 7% | i
O=C(c1ccc(Cl)c(S(=O)(=O)N2CCCCCC2)c1)N1CCN(c2ccccc2O)CC1 | 18% | -68* | ? | -6% | i
CCN(CC)c1ccc2c(C)c(CO)c(=O)oc2c1 | ? | 29 | i | 13µM* | i
Nc1ccc(S(=O)(=O)C(F)(F)F)cc1N | 0% | 21 | ? | 0%[1.84 µM] | i
Cc1cc(C)nc(NC(=S)NC(=O)c2ccccc2F)n1 | -11% | nt | i | -53% | i
Cc1ccc(S(=O)(=O)CCC(=O)OCC(=O)NC(=O)c2ccccc2)cc1 | 18% | 3 | i | -2% | i
c1ccc(-c2csc3ncnc(NCCCN4CCOCC4)c23)cc1 | 0% | -16 | 8.2µM* | -3% | i
COCCn1c(SCC(=O)c2c[nH]c3ccccc23)nnc1-c1ccncc1 | 1% | 33 | i | -2% | i
O=C(N/N=C\c1ccc(O)c([N+](=O)[O-])c1)c1ccccc1-n1cccc1 | 1% | 0 | 16µM* | 3% | i
S=C(Nc1ccccc1)N1CCC(Cc2ccccc2)CC1 | 13% | -69* | i | -3% | 12µM*
OCC#CCSc1nnc(-c2ccccc2Br)o1 | 12µM* | -7 | i | ? | i
Cc1ccc2[nH]c(=O)c(CN(Cc3nnnn3Cc3ccccc3)C3CCCC3)cc2c1 | -21% | -69* | i | 2% | i
Fc1ccc(C(c2ccc(F)cc2)N2CCN(C/C=C/c3ccccc3)CC2)cc1 | 23µM* | -12 | ? | ? | ?
COc1cc(OC)c2c(-c3ccccc3)cc(=O)oc2c1 | -3% | 21 | i | -9% | i
COc1cccc(CNC(=O)CCC2CCCN(C(=O)c3cc4ccccc4o3)C2)c1 (stereo not given) | -4% | -90* | i | ? | i
COc1ccc(/C=C2\Oc3cc(OCC(=O)N4CCC[C@H]4CO)ccc3C2=O)c(OC)c1 | 15% | -22 | i | 16% | i
SMILES | MCF10A rerep | IL1B secr inh | KB-V1 MDR tox | SW480 rerep | KB-3-1 cytotox
Cc1ccc(C(=O)OCC(=O)N(Cc2ccccc2)C(C)C)cc1C | -2% | -5 | 21µM* | 2% | i
COCCNC(=O)C(c1ccc(Cl)cc1)N(CCOC)C(=O)CCC(=O)Nc1nccs1 (stereo not given) | -5% | 2 | i | 14% | i
Cn1c(=NC(=O)CCl)sc2ccccc21 | 15µM* | -120* | ? | ? | i
CCOC(=O)C1(CCOc2ccccc2)CCN(Cc2ccc(C)o2)CC1 | -7% | 5 | ? | -2% | i
Cc1nc(CC(=O)c2ccc(O)cc2O)cs1 | -190%[0.0737 µM] | 11 | i | -3% | i
O=C(NCc1ccc(Cl)cc1)c1ccc(CSCc2cccc(Cl)c2)o1 | nt | nt | i | nt | i
CCN1CCN(c2ccc(NC(=O)c3cccc(F)c3)cc2Cl)CC1 | -1% | -50* | i | 16% | ?
Cn1c(=O)c2c(nc(C3CC4C5CCC(C5)C4C3)n2C)n(C)c1=O (stereo not given) | 13% | -1 | 15µM* | -2% | i
Cc1cccnc1Nc1nc(-c2ccccn2)cs1 | 9.2µM* | -111* | 4.1µM* | ? | 1.5µM*
CC1CN(C(=O)C2CCCCC2)C(C)CN1C(=O)C1CCCCC1 (stereo not given) | 1% | 16 | i | -1% | i
CC(=O)N1CCN(c2nc(-c3ccco3)c3c(c2C#N)CC(C)(C)SC3)CC1 | ? | ? | i | 12% | i
CC(=O)NC(C)(c1ccccc1)c1nc(-c2cncnc2)cs1 (stereo not given) | nt | 30 | i | nt | i
COc1ccc(C(=O)/C=C/C(=O)N(CC(=O)NC2CCCCC2)Cc2cccs2)c(O)c1 | 18µM* | -100* | ? | ? | ?
CC(=O)N1CCCc2cc(S(=O)(=O)N3CCN(c4ccc(F)cc4)CC3)ccc21 | nt | nt | i | nt | i
Cc1cccc(S(=O)(=O)NCCC(=O)OCC(=O)Nc2ccc(C#N)cc2)c1 | 5% | 0 | i | 0% | i
CCOC(=O)N1CCC(NC(=O)c2cc(S(=O)(=O)N3CCC4(CC3)OCCO4)ccc2F)CC1 | 12% | 21 | 23µM* | 1% | i
COCCN(C(=O)CSc1nnc(-c2ccccc2F)o1)c1c(N)n(Cc2ccccc2)c(=O)[nH]c1=O | nt | -6 | i | nt | i
Cc1sc2ncnc(N3CCN(S(=O)(=O)c4ccc(Br)cc4)CC3)c2c1C | 3% | -12 | ? | -8% | ?
Nc1c(Cl)ncnc1N1CCCC1 | -1% | -13 | i | -1% | i
CCCCCCSc1cccc(-c2nc3ccc(Cl)cn3c2NCc2ccccc2)c1 | 21µM* | -6 | ? | -3% | i
CCc1ccc(C(=O)c2cn(CC(=O)NCc3ccc(C)cc3)c3nc(C)ccc3c2=O)cc1 | nt | nt | i | nt | i
Cn1c(C(c2cc3ccccc3n2C)c2cc3ccccc3n2C)cc2ccccc21 | nt | nt | ? | nt | 18µM*
CCN=C1SC(CC(=O)NCc2ccccc2)C(=O)N1CC (stereo not given) | -4% | -6 | i | -7% | i
COc1ccc(CC(=O)N2CCc3cc(OC)c(OC)cc3C2COc2cc(C)cc(C)c2)cc1OC (stereo not given) | nt | nt | i | nt | ?
CC(C)(C)c1cc(NCCCn2ccnc2)n2ncc(-c3ccccc3)c2n1 | ? | -97* | ? | ? | i
Cc1cccc(NC(=O)[C@H](Cc2c[nH]c3ccccc23)NC(=O)[C@@H]2Cc3ccccc3CN2)c1 | 16µM* | -1 | i | 21µM* | 5.8µM*
